In ChEMBL document CHEMBL1961873, “Compounds: GSK PKIS; Assays: Nanosyn kinase panel” (2012):

How the values were obtained:
[1] = molecular target: Serine/threonine-protein kinase MRCK alpha (Homo sapiens) (UniProt Q5VT25); settings: at 0.1 µM
[2] = molecular target: Serine/threonine-protein kinase MRCK alpha (Homo sapiens) (UniProt Q5VT25); settings: at 1 µM
[3] = molecular target: Serine/threonine-protein kinase MRCK beta (Homo sapiens) (UniProt Q9Y5S2); settings: at 0.1 µM
[4] = molecular target: Serine/threonine-protein kinase MRCK beta (Homo sapiens) (UniProt Q9Y5S2); settings: at 1 µM
[5] = molecular target: Ribosomal protein S6 kinase alpha-5 (Homo sapiens) (UniProt O75582); settings: at 0.1 µM
Chain of Ribosomal protein S6 kinase alpha-5 (Homo sapiens) (O75582 whole entry, looked up): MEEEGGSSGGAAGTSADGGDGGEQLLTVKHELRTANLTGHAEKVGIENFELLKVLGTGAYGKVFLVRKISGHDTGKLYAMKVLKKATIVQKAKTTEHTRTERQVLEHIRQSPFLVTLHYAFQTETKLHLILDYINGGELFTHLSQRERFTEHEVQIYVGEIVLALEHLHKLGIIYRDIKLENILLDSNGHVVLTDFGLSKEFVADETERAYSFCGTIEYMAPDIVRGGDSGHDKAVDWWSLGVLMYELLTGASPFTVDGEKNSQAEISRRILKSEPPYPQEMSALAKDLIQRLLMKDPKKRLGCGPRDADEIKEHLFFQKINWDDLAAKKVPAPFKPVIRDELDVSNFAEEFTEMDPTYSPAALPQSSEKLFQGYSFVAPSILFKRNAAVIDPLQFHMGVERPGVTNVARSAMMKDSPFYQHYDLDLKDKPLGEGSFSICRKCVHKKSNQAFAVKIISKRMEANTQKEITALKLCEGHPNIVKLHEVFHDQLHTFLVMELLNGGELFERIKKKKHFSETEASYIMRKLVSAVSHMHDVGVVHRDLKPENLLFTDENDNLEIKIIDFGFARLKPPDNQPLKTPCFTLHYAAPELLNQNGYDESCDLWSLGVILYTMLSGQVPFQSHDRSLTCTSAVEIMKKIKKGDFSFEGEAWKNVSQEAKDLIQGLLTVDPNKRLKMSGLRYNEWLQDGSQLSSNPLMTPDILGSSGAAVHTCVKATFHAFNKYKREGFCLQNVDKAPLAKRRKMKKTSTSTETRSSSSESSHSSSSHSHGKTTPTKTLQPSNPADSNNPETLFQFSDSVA

[6] = molecular target: Ribosomal protein S6 kinase alpha-5 (Homo sapiens) (UniProt O75582); settings: at 1 µM
[7] = molecular target: Ribosomal protein S6 kinase alpha-4 (Homo sapiens) (UniProt O75676); settings: at 0.1 µM
Chain of Ribosomal protein S6 kinase alpha-4 (Homo sapiens) (O75676 whole entry, looked up): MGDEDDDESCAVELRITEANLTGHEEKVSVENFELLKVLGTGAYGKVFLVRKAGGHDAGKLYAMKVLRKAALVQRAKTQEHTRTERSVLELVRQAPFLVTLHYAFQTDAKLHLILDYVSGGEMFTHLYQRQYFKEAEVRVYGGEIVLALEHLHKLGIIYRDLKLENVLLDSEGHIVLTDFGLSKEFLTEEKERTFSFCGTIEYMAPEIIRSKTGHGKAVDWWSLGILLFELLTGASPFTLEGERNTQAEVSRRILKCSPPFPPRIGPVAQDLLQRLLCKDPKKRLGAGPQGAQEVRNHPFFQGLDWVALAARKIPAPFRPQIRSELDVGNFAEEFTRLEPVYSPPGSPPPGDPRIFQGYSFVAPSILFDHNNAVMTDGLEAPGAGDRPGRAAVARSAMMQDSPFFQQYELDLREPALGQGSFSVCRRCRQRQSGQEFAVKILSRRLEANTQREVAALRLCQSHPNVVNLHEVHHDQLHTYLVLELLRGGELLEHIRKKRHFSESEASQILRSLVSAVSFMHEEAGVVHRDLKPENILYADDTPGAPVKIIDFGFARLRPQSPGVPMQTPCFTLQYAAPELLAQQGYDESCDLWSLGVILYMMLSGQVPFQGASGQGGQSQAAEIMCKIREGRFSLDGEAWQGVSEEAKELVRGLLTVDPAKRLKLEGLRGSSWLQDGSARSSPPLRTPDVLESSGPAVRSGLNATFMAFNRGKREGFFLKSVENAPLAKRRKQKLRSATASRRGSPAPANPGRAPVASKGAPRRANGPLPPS

[8] = molecular target: Ribosomal protein S6 kinase alpha-4 (Homo sapiens) (UniProt O75676); settings: at 1 µM
[9] = molecular target: Ribosomal protein S6 kinase beta-1 (Homo sapiens) (UniProt P23443); settings: at 0.1 µM
Chain of Ribosomal protein S6 kinase beta-1 (Homo sapiens) (P23443 whole entry, looked up): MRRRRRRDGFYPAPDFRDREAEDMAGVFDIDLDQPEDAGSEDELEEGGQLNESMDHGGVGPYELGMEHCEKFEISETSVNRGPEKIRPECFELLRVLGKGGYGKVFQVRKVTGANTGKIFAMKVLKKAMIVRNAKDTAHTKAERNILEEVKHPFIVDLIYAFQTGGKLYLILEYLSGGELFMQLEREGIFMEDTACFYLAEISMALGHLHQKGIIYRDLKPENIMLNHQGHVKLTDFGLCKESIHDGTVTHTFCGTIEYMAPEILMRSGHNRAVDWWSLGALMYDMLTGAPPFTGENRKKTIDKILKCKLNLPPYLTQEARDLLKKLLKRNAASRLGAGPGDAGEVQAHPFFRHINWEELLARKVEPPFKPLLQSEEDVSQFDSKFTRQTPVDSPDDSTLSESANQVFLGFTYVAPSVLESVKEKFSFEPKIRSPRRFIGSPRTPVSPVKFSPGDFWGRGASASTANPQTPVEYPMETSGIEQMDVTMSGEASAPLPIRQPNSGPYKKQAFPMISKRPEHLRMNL

[10] = molecular target: Ribosomal protein S6 kinase beta-1 (Homo sapiens) (UniProt P23443); settings: at 1 µM

Chain of Serine/threonine-protein kinase MRCK beta (Homo sapiens) (Q9Y5S2 whole entry): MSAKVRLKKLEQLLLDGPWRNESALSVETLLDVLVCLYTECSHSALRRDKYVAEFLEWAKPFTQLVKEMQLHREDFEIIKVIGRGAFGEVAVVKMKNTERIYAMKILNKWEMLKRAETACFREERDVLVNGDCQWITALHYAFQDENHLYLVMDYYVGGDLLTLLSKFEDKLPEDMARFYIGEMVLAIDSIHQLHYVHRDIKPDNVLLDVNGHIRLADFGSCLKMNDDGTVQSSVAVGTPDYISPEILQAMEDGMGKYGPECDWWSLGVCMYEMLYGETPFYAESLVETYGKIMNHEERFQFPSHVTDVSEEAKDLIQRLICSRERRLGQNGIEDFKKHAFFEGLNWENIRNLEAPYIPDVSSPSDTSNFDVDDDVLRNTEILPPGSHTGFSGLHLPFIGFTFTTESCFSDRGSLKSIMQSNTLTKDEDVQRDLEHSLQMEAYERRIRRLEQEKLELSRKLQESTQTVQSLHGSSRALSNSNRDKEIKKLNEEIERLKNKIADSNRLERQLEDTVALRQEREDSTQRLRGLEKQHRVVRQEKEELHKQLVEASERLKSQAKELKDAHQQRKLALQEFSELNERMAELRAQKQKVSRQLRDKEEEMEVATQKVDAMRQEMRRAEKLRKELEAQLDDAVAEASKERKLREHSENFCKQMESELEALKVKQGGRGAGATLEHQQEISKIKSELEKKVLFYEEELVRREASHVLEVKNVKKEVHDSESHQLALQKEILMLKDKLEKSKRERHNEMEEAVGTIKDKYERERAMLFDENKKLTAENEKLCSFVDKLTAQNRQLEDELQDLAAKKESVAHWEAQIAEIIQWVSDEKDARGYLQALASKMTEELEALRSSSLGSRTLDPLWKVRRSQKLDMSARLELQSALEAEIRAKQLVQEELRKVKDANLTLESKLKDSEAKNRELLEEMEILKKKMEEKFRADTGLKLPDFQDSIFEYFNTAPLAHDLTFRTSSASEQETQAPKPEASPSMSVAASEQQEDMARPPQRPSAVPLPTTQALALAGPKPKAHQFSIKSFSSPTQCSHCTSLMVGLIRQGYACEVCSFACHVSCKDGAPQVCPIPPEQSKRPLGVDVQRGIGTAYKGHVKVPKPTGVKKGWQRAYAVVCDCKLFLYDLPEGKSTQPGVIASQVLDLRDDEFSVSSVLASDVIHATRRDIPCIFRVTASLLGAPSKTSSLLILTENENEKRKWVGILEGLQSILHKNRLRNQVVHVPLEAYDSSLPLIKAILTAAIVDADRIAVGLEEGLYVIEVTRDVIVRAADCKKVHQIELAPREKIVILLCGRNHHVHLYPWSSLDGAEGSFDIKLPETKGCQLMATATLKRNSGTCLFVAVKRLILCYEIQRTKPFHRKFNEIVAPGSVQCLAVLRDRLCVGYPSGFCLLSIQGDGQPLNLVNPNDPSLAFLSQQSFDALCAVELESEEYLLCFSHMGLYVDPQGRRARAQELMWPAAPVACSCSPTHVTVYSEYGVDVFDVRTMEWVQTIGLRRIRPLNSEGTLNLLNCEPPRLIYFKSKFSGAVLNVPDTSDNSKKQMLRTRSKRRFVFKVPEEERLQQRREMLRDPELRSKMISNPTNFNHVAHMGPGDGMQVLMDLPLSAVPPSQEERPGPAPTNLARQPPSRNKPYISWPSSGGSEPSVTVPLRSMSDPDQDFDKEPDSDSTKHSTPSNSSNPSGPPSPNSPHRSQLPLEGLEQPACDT

Row | Compound | inhibition [1] | inhibition [2] | inhibition [3] | inhibition [4] | inhibition [5] | inhibition [6] | inhibition [7] | inhibition [8] | inhibition [9] | inhibition [10]
1 | CCn1c(-c2nonc2N)nc2cncc(C(=O)N3CCNCC3)c21 | 5.33% | 7.84% | 0.36% | 3.02% | 5.57% | 7.4% | 3.28% | 4.71% | 2.87% | 4.44%
2 | CCCN1CCC(Oc2cc(Nc3nc(Nc4cccc(F)c4C(N)=O)c4cc[nH]c4n3)c(OC)cc2Cl)CC1 | 0.81% | -1.24% | 1.36% | 2.2% | 1.01% | 3.87% | 1.03% | 1.99% | -0.03% | 1.36%
3 | CCn1c(-c2nonc2N)nc2ccncc21 | 1.72% | 1.13% | 0.86% | 0.41% | 1.63% | 2.9% | 0.33% | 2.82% | 1.28% | 3.8%
4 | COC(=O)Nc1nc2cc(Oc3ccc(NC(=O)Nc4cccc(C(=O)O)c4)cc3)ccc2[nH]1 | 1.42% | 1.5% | -0.52% | -1.21% | -0.25% | 1.28% | 1.24% | 2.84% | 0.88% | 0.91%
5 | O=C1NC(=O)C(N2CCc3ccccc32)=C1c1ccc(Cl)cc1 | 0.19% | 0.98% | 0.69% | 1.86% | 9.94% | 7.93% | 1.73% | 4.02% | 1.81% | 1.76%
6 | CS(=O)(=O)CCNCc1nc(-c2ccc3ncnc(Nc4ccc(F)c(Cl)c4)c3c2)cs1 | 1.82% | 3.22% | -0.31% | -0.48% | 1.46% | 6.15% | 1.32% | 1.96% | -0.63% | 1.77%
7 | CS(=O)(=O)Nc1ccc(N/C=C2\C(=O)Nc3ccccc32)cc1 | -2.44% | -0.5% | 0.24% | -0.45% | -1.26% | -0.97% | -0.53% | 7.44% | -0.58% | 3.4%
8 | Nc1ncnc2occ(-c3ccc(NC(=O)Nc4cc(C(F)(F)F)cc(C(F)(F)F)c4)cc3)c12 | -0.38% | -1.97% | 0.11% | 1.52% | 3.6% | 25.2% | -0.06% | 20.1% | 17% | 65.8%
9 | CC(=O)Nc1cccc(C#Cc2cncnc2Nc2ccc(OCc3cccc(F)c3)c(Cl)c2)n1 | 2.04% | 4.47% | 0.72% | 3.16% | 8.63% | 10.1% | 2.79% | 4.81% | 0.05% | 0.93%
10 | NC(=O)c1cccc(Nc2nccc(Nc3cccc4[nH]ncc34)n2)c1 | -0.16% | 2.18% | 0.71% | 3.5% | -3.36% | 2.78% | -1.85% | 1.24% | -1.61% | 4.1%
11 | COc1ccc(-c2ccncc2)cc1C(N)=O | 3.16% | 6.38% | -0.49% | 2.83% | 9.33% | 10.5% | 2.85% | 5.28% | 1.79% | 4.79%
12 | COc1ccc(COc2ccc(Cc3cnc(N)nc3N)cc2OC)cc1 | 1.99% | -0.63% | 3.11% | 3.93% | 8.75% | 5.97% | 1.99% | 1.84% | 1.54% | 0.73%
13 | COc1ccccc1Nc1ncc(-c2ccccc2)o1 | -5.48% | -2.78% | 0.73% | 0.66% | -3.3% | -5.77% | 4.65% | 2.42% | 1.36% | 2.44%
14 | NS(=O)(=O)c1cccc(-c2ccc3c(NC(=O)C4CC4)n[nH]c3c2)c1 | 0.11% | -0.38% | 0.03% | 2.23% | -0.03% | 1.96% | -0.84% | 0.37% | -1.3% | 0.07%
15 | O=C(Nc1n[nH]c2nc(-c3ccco3)c(Br)cc12)C1CC1 | 0.4% | -0.6% | 1.27% | 0.57% | 3.55% | 1.89% | 0.7% | 2.64% | 1.19% | 2.07%
16 | Nc1nc(-c2ccc3c(c2)C(=Cc2cc(Br)c(O)c(Br)c2)C(=O)N3)cs1 | -0.3% | -1.5% | 0.42% | 0.83% | -1.16% | 0.13% | -1.47% | -0.48% | -1.65% | 1.12%
17 | c1cnn2ncc(-c3ccnc(Nc4ccc5c(c4)OCCO5)n3)c2c1 | -0.46% | 0.87% | 1.21% | 1.8% | 4.5% | 6.82% | 2.97% | 6.51% | 1.67% | 5.63%

Row | Compound | inhibition [1] | inhibition [2] | inhibition [3] | inhibition [4] | inhibition [5] | inhibition [6] | inhibition [7] | inhibition [8] | inhibition [9] | inhibition [10]
18 | COc1cc2ncn(-c3cc(O[C@H](C)c4ccccc4Cl)c(C(N)=O)s3)c2cc1OC | 1.89% | 5.55% | 0.35% | 1.02% | -1.18% | 3.73% | 4.32% | 13.8% | 1.42% | 4.7%
19 | [O-][S+]1CCN(Cc2ccc(-c3ccc4ncnc(Nc5ccc(OCc6ccccc6)c(F)c5)c4c3)o2)CC1 | 0.13% | -0.47% | -0.5% | 0.8% | 1.59% | 1.41% | -0.07% | 2.42% | 0.52% | 0.86%
20 | NS(=O)(=O)c1ccc(N/N=C2\C(=O)Nc3ccc(C(=O)NCCc4c[nH]cn4)cc32)cc1 | -0.15% | 2.43% | 1.24% | 2.13% | 4.49% | 5.44% | 4.34% | 18.7% | 2.49% | 8.75%
21 | O=C1Nc2ccc(C(=O)c3ccco3)cc2C1=Cc1cc(Cl)c(O)c(Cl)c1 | -0.25% | 1.33% | -0.3% | 1.6% | 2.41% | 5.05% | 0.41% | 4.81% | 0.47% | 3.14%
22 | Cc1cccc(-c2n[nH]cc2-c2ccc3ncccc3n2)n1 | 0.34% | 0.69% | 0.87% | 1.36% | 0.79% | 0.35% | 1.84% | 0.64% | 0.55% | -0.68%
23 | CS(=O)(=O)CCNCc1ccc(-c2ccc3ncnc(Nc4ccc(OCc5cccc(F)c5)c(C(F)(F)F)c4)c3c2)o1 | -0.31% | 1.73% | -0.15% | 0.67% | 9.28% | 8.53% | 2.67% | 2.44% | 1.58% | 2.22%
24 | COc1cc2ncn(-c3cc(OCc4ccccc4C(F)(F)F)c(C(N)=O)s3)c2cc1OC | -5.9% | -3.27% | -0.23% | -0.14% | 1.71% | 1.02% | 2.52% | 5.14% | 1.44% | 3.22%
25 | Fc1cccc(COc2ccc(Nc3ncnc4cc(-c5ccc[nH]5)sc34)cc2Cl)c1 | -0.43% | -1.14% | 0.61% | 0.75% | 0.34% | 0.11% | 3.11% | 4.08% | 0.99% | 1.05%
26 | COc1cc(C)c(NC(=O)CN(C)C)cc1Nc1nc(Nc2cccc(F)c2C(N)=O)c2cc[nH]c2n1 | -0.22% | 2.53% | -0.26% | 1.65% | 1.58% | 0.97% | -0.16% | 2.07% | 2.03% | 3.01%
27 | CC(C)=Cc1cccc2c1/C(=N/Nc1ccc(S(N)(=O)=O)cc1)C(=O)N2 | 1.91% | 3.43% | -0.74% | 0.5% | 7.7% | 11.4% | 2.65% | 15.9% | 1.06% | 5.23%
28 | Cc1cc(O)cc(C)c1/C=C/c1cncc(-c2nn[nH]n2)c1 | -0.28% | -0.43% | 0.47% | 0.57% | 3.79% | 1.87% | 1.46% | 2.78% | 1.11% | 1.97%
29 | CC1=C(C(=O)Nc2ccc3[nH]ncc3c2)C(c2ccc(F)cc2)NC(=O)N1 (stereo not given) | 2.04% | 12.4% | 5.57% | 29.9% | 8.51% | 34.2% | 3.34% | 16.7% | 1.64% | 13.8%
30 | CCn1c(-c2nonc2N)nc2c(C#CC(C)(C)O)nc(CN3CCCC3)cc21 | 2.53% | 0.11% | 1.98% | 4.91% | 0.29% | 3.07% | 2% | 6.06% | 0.33% | 1.37%
31 | Nc1ncnc2occ(-c3ccc(NC(=O)Nc4cccc(C(F)(F)F)c4)cc3)c12 | -3.03% | 0.21% | 0.84% | 1.21% | 6.35% | 19.5% | 3.31% | 20.8% | 21% | 73.5%
32 | Cc1nn(C)c2cc(N(C)c3ccnc(Nc4cccc(S(N)(=O)=O)c4)n3)ccc12 | -1.1% | 2.42% | 1.01% | 3.81% | 10.5% | 11.1% | 4.88% | 6.94% | 2.3% | 2.85%
33 | COC(=O)Nc1nc2cc(Oc3cccc(NC(=O)Nc4cc(C(F)(F)F)ccc4F)c3)ccc2[nH]1 | 0.87% | 0.69% | -0.19% | 2.03% | 0.09% | 1.11% | -0.69% | 1.7% | -0.07% | 1.88%
